Rows were chosen to be rich in hits. Some 2.8% of all compounds tested hit in one or more screens of this group.
DRD3 antagonist: D3 dopamine receptor (human) antagonism; P35462; D3R cells, DiscoveRx beta-arrestin luminescence, antagonist mode; hits give low values; max response, negative = inhibition, %; hit rate 2.5% among 360,000; in the data active means max response below about -50%; inconclusive means no clear call, values can overlap the other calls; further: on the % scale 0 is the no-effect control and ±100 the full control effect
Target sequence (P35462 whole entry, looked up): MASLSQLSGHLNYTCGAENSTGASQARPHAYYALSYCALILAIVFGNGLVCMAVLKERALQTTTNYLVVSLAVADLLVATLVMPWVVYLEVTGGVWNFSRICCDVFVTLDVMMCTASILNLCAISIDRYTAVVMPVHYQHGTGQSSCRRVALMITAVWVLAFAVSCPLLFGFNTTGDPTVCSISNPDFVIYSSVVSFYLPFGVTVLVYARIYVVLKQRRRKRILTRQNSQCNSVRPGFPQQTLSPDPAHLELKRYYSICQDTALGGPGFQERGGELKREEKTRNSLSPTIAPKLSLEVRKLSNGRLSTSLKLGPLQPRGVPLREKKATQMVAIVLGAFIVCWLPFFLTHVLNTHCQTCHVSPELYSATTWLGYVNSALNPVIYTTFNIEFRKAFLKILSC
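Cells expressing the human receptor were seeded at 1500 cells/well, incubated overnight at 37 degrees C in 5% CO2, then exposed to library compounds with dopamine controls for 90 minutes at 37 degrees C before luminescent detection.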
B2AR arrestin: agonists driving beta-arrestin recruitment to human beta2-adrenergic receptor; P07550; beta-arrestin recruitment to beta2AR, cell-based reporter; Potency, µM (doses to about 46.1 µM), for inactives: at the top dose activation, most hits filed as activators; hit rate 0.02% among 330,000; AID 492947; active means well fitted activation curve with a large enough effect; inconclusive means small, poorly fitted or top-dose-only effect;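 further: potency means the concentration at half of the fitted maximal effect; 0% = DMSO controls and full agonism = EC100 isoproterenol or metaproterenol; nearly all actives have a fitted effect of over 65% in size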
DRD3 agonist: D3 dopamine receptor (human) agonism; hit rate 0.58% among 410,000; max activation, %; D3R DiscoveRx beta-arrestin cells, luminescence, 90 min; in the data active means max activation above about 30%; further: 0% is about no effect
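Cells at 1500/well, incubated overnight, then treated with pinned compounds (dopamine as control) for 90 min at 37 degrees C. DiscoveRx reagent added for 30 - 60 minutes at room temperature; luminescence read.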
Giardia kill: Giardia lamblia killing. hit rate 0.15% among 340,000. activity change, % at 7.66 µM, hits read low. Giardia lamblia trophozoite viability; in the data active means activity change below about -80%; inconclusive means between about -30% and that limit;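 further: parasites exposed to compound for two days anaerobically before the ATP read; on the % scale 0 is the no-effect control and ±100 the full control effect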
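Giardia lamblia trophozoites (100 cells/well) were incubated with compounds for 48 h at 37 deg C under anaerobic conditions. Viability was read as ATP content by one-step luminescence after 15-30 min at room temperature.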
An asterisk follows results filed as active; u = inconclusive; x = no result given.

SMILES | DRD3 antagonist | B2AR arrestin | DRD3 agonist | Giardia kill
COc1ccc(NC(=O)c2ccc(C)cc2Cl)c([N+](=O)[O-])c1 | -62.8* | -0.2% | 1.6 | 4.2
O=C(NCC(c1ccco1)N1CCCCC1)c1cc2c(s1)CCCC2 (stereo unspecified) | -75.3* | 0.0% | -23.7 | 29.6
COc1ccc(OCCN2CCC(C(=O)NC(c3ccc(Cl)cc3)c3cccnc3)CC2)cc1 (stereo unspecified) | 20.4 | x | -14.9 | x
CC1(C(=O)NS(=O)(=O)c2cccc(Cl)c2)CCN1C(=O)CC1CC1 (stereo unspecified) | 0.0 | x | 52.3* | x
CC1C(=O)C(C)C(c2ccc(Cl)cc2)NC1c1ccc(Cl)cc1 (stereo unspecified) | -60.6* | x | -5.7 | -7.2
CC[C@H](C)[C@H]1CNC(=S)N1CC1CCN(CC2CCC(C)CC2)CC1 (stereo partly specified) | -103.8* | x | -50.9 | u
O=C(c1ccc(F)cc1)n1nc(-c2cccnc2)nc1NCc1ccc(F)cc1 | x | x | -10.0 | x
O=C(OCc1nnc(-c2ccccc2)o1)c1cc(S(=O)(=O)N2CCOCC2)c(Cl)cc1Cl | -55.3* | -0.1% | 0.8 | -4.4
CCN(c1ccc(C)cc1C)S(=O)(=O)c1nnc(NC(=O)C(C)(C)C)s1 | -73.8* | -0.1% | -9.3 | -3.7
CN(C)C(=O)c1ccc2c(c1[N+](=O)[O-])C(=O)c1ccccc1C2=O | u | -0.2% | -9.4 | -1.0
C=CCOC(/C=C/c1ccccc1)CC (stereo unspecified) | x | x | x | 3.8
O=C(OCc1nnc(-c2ccccc2)o1)c1ccc(Cl)cc1 | -15.9 | -0.1% | 0.2 | -4.0
COc1cccc(-c2nn(C)c3sc(C(=O)NCCCN(C)Cc4ccccc4)cc23)c1 | -53.3* | -0.9% | -15.9 | -13.5
O=C(CSc1nnc2n(C3CCCC3)c(=O)c3ccccc3n12)N1CCCCCC1 | 14.8 | -0.3% | 34.3* | -1.2
CCOc1ccc(OC(=O)NC(c2ccccc2)C(Cl)(Cl)Cl)cc1 (stereo unspecified) | -6.2 | -0.5% | 0.9 | 9.9
Cc1cc([N+](=O)[O-])nn1CC(=O)NNC(=S)Nc1ccc(F)cc1 | -24.7 | -0.4% | -2.3 | -3.6
O=C(NCCCN1CCOCC1)c1ccccc1N1C(=O)[C@@H]2Cc3c([nH]c4ccccc34)C(c3ccc(F)cc3)N2C1=O (stereo partly specified) | 15.6 | 0.5% | 32.9* | 14.3
O=C(NCc1cccc(Br)c1)c1cccn1-c1nnc(N2CCCCC2)s1 | x | x | -16.0 | x
CCC(CC)C(=O)Nc1cccc(/C(C)=N/NC(=O)c2c(Br)cnn2C)c1 | -51.3* | -0.8% | -0.3 | 12.6
CC(C)(C)C(=O)C(Cc1ccccc1)n1cncn1 (stereo unspecified) | -54.9* | 0.4% | 2.7 | 21.5
CCNC(=O)c1cnc2sc(N3CCC(C)CC3)nn2c1=O | x | x | -7.4 | x
O=C(CSc1nc2ccccc2[nH]1)N1c2ccccc2Sc2ccccc21 | -9.4 | 1.3% | -25.5 | 0.8
Fc1ccc(CN2CCC(Cc3ccccc3)CC2)cc1F | u | 0.1% | -17.3 | -8.1
COc1ccc(C(=O)NCCS(=O)(=O)NC2CCCC2)cc1 | -10.9 | 4.6% | -17.7 | 3.7
Cc1ccc(/C=C2\CCOC2=O)cc1 | 4.9 | 0.2% | 2.9 | -1.2
SMILES | DRD3 antagonist | B2AR arrestin | DRD3 agonist | Giardia kill
CCN=C1S/C(=C\c2cn(C(C)=O)nc2-c2ccccc2)C(=O)N1CC | 58.5 | 2.3% | 64.0* | -16.2
CC(=O)c1ccc(NC(=O)CN2CCC(C(=O)c3ccc(F)cc3)CC2)cc1 | u | -0.1% | -15.8 | 2.0
OCC(CBr)(CBr)CBr | -54.4* | -0.1% | -5.4 | 2.3
CC(C)=CCc1cc([C@@H]2CC(=O)c3ccc(O)c(CC=C(C)C)c3O2)ccc1O | 56.3 | x | 31.5* | -13.1
C=CCNCC#CCOc1ccc(OC)cc1 | -62.0* | 0.1% | -4.9 | 25.4
O=[N+]([O-])c1ccccc1OCCN1CCCC1 | -61.2* | 0.3% | -12.6 | -11.0
O=c1c2oc3ccccc3c2n(Cc2ccccc2F)c(=O)n1Cc1ccccc1 | x | x | -1.1 | x
O=[N+]([O-])c1cccc(NC(=S)NCCc2ccccc2)c1 | -70.8* | -0.2% | -25.3 | 6.3
COc1cc(CNCCCSc2nnnn2C)cc(Br)c1OC | x | -0.9% | -14.3 | x
CCC(=O)c1ccccc1OCCN1CCN(Cc2ccccc2)CC1 | -83.5* | 0.4% | -18.3 | -12.1
CC1CCC(NC(=O)c2ccc3c(c2)N(Cc2ccccc2F)C(=O)c2ccccc2S3=O)CC1 (stereo unspecified) | x | x | -2.1 | x
CC(C)(C)c1ccc(/C=N/Nc2nncn2N)cc1 | u | -0.1% | -5.4 | 22.4
CCN(CC)S(=O)(=O)c1cccc(-c2nnc(SCc3nnc(-c4ccccc4)o3)n2C)c1 | -50.5* | -0.4% | -1.8 | -16.9
COc1cc(/C=N\n2nnnc2N)ccc1OCc1ccc(F)cc1 | -54.1* | 0.2% | -9.5 | -12.2
CN(C)CCCN1c2ccccc2Sc2ccc(C(F)(F)F)cc21 | -96.8* | 0.5% | -85.9 | -15.7
Cc1ccc(S(=O)(=O)N2CCC(C(=O)NCC3CCCCC3)CC2)cc1 | -64.6* | -0.1% | -15.3 | 8.0
Cn1c(=O)n(Cc2ccccc2)c2ccccc21 | 16.6 | -0.2% | -6.6 | 4.7
CCOc1ccc2nc(N3CCCC(C(=O)Nc4ccc(Br)c(C)c4)C3)sc2c1 (stereo unspecified) | x | x | 2.6 | x
O=[N+]([O-])c1ccc(S(=O)(=O)NN=Cc2ccc(Cl)c(Cl)c2)cc1 | -51.4* | x | 7.3 | -20.7
COc1ccc(OC)c(Nc2nc3ccccc3nc2-n2nc(C)cc2C)c1 | x | x | 0.4 | x
CCCNC(=O)c1ccc(N2CCC3(CC2)CC(c2ccccc2)=NO3)c([N+](=O)[O-])c1 | 4.4 | 3.1% | 5.5 | -3.3
COc1cc(/C=N/NC(=O)c2ccccn2)ccc1OC(=O)c1ccccc1Br | 45.3 | 1.1% | 11.7 | -9.6
CN1CCN(C(=O)c2cccc3c(-c4ccc(F)c(F)c4)coc23)CC1 | -100.5* | x | -12.2 | x
O=c1c2cnn(-c3ccc(F)cc3)c2ncn1Cc1ccccc1Cl | x | x | 9.8 | x
CN(CCN1CCc2ccccc2C1)Cc1nc(Cc2ccccc2F)no1 | -59.4* | -0.4% | -16.8 | 10.4
SMILES | DRD3 antagonist | B2AR arrestin | DRD3 agonist | Giardia kill
COc1ccc(-c2nc(C)c(CCNC(=O)c3cc(OC)c(OC)c(OC)c3)s2)cc1OC | x | x | 6.9 | x
COc1ccc(-c2nc(CNS(=O)(=O)c3cccc(F)c3)cs2)cc1 | x | x | -7.8 | x
CCC1=C[C@@H]2CN(C1)Cc1c([nH]c3ccccc13)[C@@](C(=O)OC)(c1cc3c(cc1OC)N(C)[C@H]1[C@@](O)(C(=O)OC)[C@H](OC(C)=O)[C@]4(CC)C=CCN5CC[C@]31[C@@H]54)C2 | x | x | -5.8 | x
CSc1ccc(OC2CCN(Cc3ccccc3)CC2)cc1 | -50.5* | -0.4% | -7.7 | 1.0
CCC(CC)C(=O)Nc1nnc(SCc2cc(=O)n3cccc(C)c3n2)s1 | x | x | 62.4* | x
COc1ccc(NC(=O)CN(C)CC(=O)Nc2ccccc2SC)cc1 | -20.3 | -0.9% | -8.8 | -1.6
Cc1cccc(OCCCN2CCCCCC2)c1 | -50.8* | -0.4% | -29.8 | 6.5
COc1cccc(NC(=S)N(CCN2CCCCC2)Cc2ccco2)c1 | u | 0.0% | -22.3 | 23.8
